# Screening results as filed in PubChem BioAssay.
# A selection: hits, their analogues and other compounds. The true share with any hit is near 4.5%.
# CSC inhib: blocks cancer stem cells; cancer stem cell-like cells viability, luminescence; AID 2717; 1.1% of 300,000 active; inhibition, % at 7.5 µM; in the data active means inhibition above about 75%; inconclusive means no clear call, values can overlap the other calls; tested in HMLE shEcad cells
# Beta apoptosis: blocks beta cell apoptosis; INS-1E cytokine-induced death, ATP luminescence, 48 h; percent of positive-control rescue, neutral wells zero; protection from apoptosis, % (concentration not given with the values); 0.8% of 300,000 active;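 active means Every replicate reaches about 75%, or at least half do and their mean reaches it too, limit read from the data; inconclusive means At least half of replicates reach the limit but their mean does not; inactive means Under half of replicates reach the limit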;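 further: 0% = cytokine-treated negative control wells and 100% = positive control rescue; higher means more ATP so stronger rescue from cytokine killing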
# Jurkat NFkB inh: inhibitors of the PMA/ionomycin-induced NF-kB reporter in Jurkat cells; PMA/ionomycin-induced NF-kB luciferase reporter, luminescence; AID 435003; 0.53% of 330,000 active; inhibition, % at 4 µM; in the data active means inhibition above about 50%
# Gli-Sufu block: antagonists of Gli-Sufu signaling | Sufu-KO-LIGHT fibroblasts, Gli luciferase reporter luminescence | inhibition, % at 5 µM | 0.74% of 340,000 active | AID 588413;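 active means inhibition above about 55%, limit read from the data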;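 further: 0% = DMSO-treated cells and 100% = wells with medium but no cells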
# 697 NFkB inh: inhibitors of the PMA/ionomycin-induced NF-kB reporter in 697 B cells; 0.33% of 330,000 active; AID 435022; inhibition, % at 4 µM; 697 B-cell NF-kB luciferase reporter, 16 h; in the data active means inhibition above about 35%
# Mdm2 MdmX PPI: human Mdm2/MdmX binding inhibition | O15151+Q00987 | SaOS-2 split-luciferase Mdm2/MdmX complementation, luminescence | 3% of 330,000 active | inhibition, % at 8 µM;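 active means inhibition of at least 50% at 8 µM in the primary screen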
# Mdm2 MdmX conf: human Mdm2/MdmX binding inhibition, confirmed; luminescent assay; AID 489028; 55% of 10,000 active; inhibition, % at 8 µM; shares compounds with Mdm2 MdmX PPI; in the data active means inhibition above about 40%
# Full FLuc ctr: counter-screen for Mdm2/MdmX inhibitors: full-length luciferase. shares compounds with Mdm2 MdmX PPI. SaOS-2 full-length luciferase counterscreen, luminescence. inhibition, % at 8 µM. 77% of 6,200 active. AID 504607;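 active means mean inhibition at 8 µM reaching about 37%, which flags the compound as non-specific, limit read from the data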;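 further: p53-null SaOS-2 cells with luciferase driven by a doxycycline-inducible promoter; compound on cells about two nights before reading with doxycycline added after day one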
# Active calls of the source: *; ? = inconclusive; . = no result shown.
SMILES,CSC inhib,Beta apoptosis,Jurkat NFkB inh,Gli-Sufu block,697 NFkB inh,Mdm2 MdmX PPI,Mdm2 MdmX conf,Full FLuc ctr
O=C(Nc1ccccc1)c1nc[nH]c1C(=O)NCCCCNC(=O)c1[nH]cnc1C(=O)Nc1ccccc1,17.0,0.4,0.9,7.7,10.5,77.1*,45.1*,89.9*
C/C(CC(=O)Nc1cc(C)ccn1)=N\NC(=O)c1cccc(C)c1O,72.8,70.8,18.5,9.2,-88.5,65.8*,45.8*,120.8*
Cc1ccc(/C=N/NC(=O)c2cccc(S(=O)(=O)N3CCOCC3)c2)o1,4.6,-3.5,11.7,-17.3,21.4,-8.7,.,.
Cc1ccc(C)c(C(=O)CN2C(=O)c3ccccc3C2=O)c1,-10.6,-2.1,13.8,23.0,6.4,-1.5,.,.
O=C(COC(=O)c1cc(S(=O)(=O)N2CCOCC2)ccc1F)NCc1ccco1,.,0.1,-0.9,1.4,3.0,18.8,.,.
Nc1c(C(=O)CSc2nc(-c3ccccc3)cs2)c(=O)[nH]c(=O)n1C1CC1,-0.3,-3.1,-16.4,-22.2,-167.5,4.1,.,.
O=C1Nc2cc(C(=O)NCCCN3CCCC3)ccc2S/C1=C/c1ccccc1F,39.6,.,-11.5,20.9,-30.8,58.4*,14.2,.
CCn1c(O)c(/C=C2\C=Nc3ccccc32)sc1=O,4.7,-4.6,-112.9,-14.0,-148.5,-219.9,.,.
CCCc1c(C)nc(N2CCN(c3ccccc3F)CC2)[nH]c1=O,-3.4,.,12.7,0.1,-12.9,5.0,.,.
CCSCCOC(=O)C1=C(C)N(C)C(=O)NC1c1ccc2c(c1)OCO2 (stereo not drawn),-7.9,1.0,-0.1,0.4,1.3,9.2,.,.
COc1cc(C(=O)Nc2cccc(S(=O)(=O)NCc3ccco3)c2)cc(OC)c1OC,.,0.9,-6.9,17.9,20.7,69.0*,39.6,97.7*
COc1ccc(NC(=O)C2CCCO2)cc1 (stereo not drawn),-0.1,7.2,-26.9,-6.2,-9.2,9.8,.,.
COc1ccc(NC(=O)Cn2ncn3nc(-c4ccc(OC)cc4)cc3c2=O)cc1,0.8,8.7,-9.0,-11.6,-11.5,79.6*,20.2,90.4*
Cc1noc(C)c1S(=O)(=O)Nc1ccc(C#N)cc1,-8.5,5.4,0.1,7.7,3.4,12.3,.,.
Cc1c(Br)ccc(NC(=O)c2ccccc2[N+](=O)[O-])c1C,9.7,0.9,-10.9,-6.2,-14.9,15.4,.,.
CCOC(=O)c1c(-c2ccccc2)oc2ccc(OCC(O)CN(C)C)cc12 (stereo not drawn),23.0,.,2.4,1.0,-15.9,73.7*,38.5,32.5
CCC(C)Sc1cc(-c2nc3ccccn3c2NC2CCCCC2)ccc1OC (stereo not drawn),125.7*,30.7,3.8,12.5,2.0,69.2*,30.4,.
CCOC(=O)N1CCN(Cc2ccc(O)c3ncccc23)CC1,45.9,-1.1,3.4,26.2,-8.5,50.2*,-8.9,.
O=C(Nc1ccccc1N1CCOCC1)c1ccc(N2CCCC2=O)cc1,.,-0.5,11.6,-0.4,9.5,32.2,.,.
Cc1ccc(/C=C/C(O)=C2/C(=O)N(C)C3(C)CC2c2ccccc2O3)cc1 (stereo not drawn),52.0,-3.6,10.4,17.6,-10.0,83.3*,42.2*,30.1
Cc1ccccc1CN1CCN(c2nc3ccccc3s2)CC1,7.7,-3.4,-108.8,-74.7,-174.2,-124.3,.,.
CC1CC(C)(C)OC(c2ccc(C(C)C)cc2)O1 (stereo not drawn),.,.,.,-1.7,.,.,.,.
CN(CC(=O)Nc1ccc(Cl)cc1)C(=O)CCc1nc2sc3c(c2c(=O)[nH]1)CCCC3,1.1,2.9,-13.9,7.5,-3.1,86.0*,50.5*,95.8*
O=S(=O)(c1cccc(NC(=S)N2CCN(c3cccc(Cl)c3)CC2)c1)C(F)F,16.4,-1.6,3.3,9.1,1.6,52.0*,14.7,.
O=C(CCC(=O)N1CCOc2ccc(Cl)cc21)NCCCN1CCC(Cc2ccccc2)CC1,13.3,13.9,12.2,-10.8,1.7,82.9*,49.9*,95.3*
SMILES,CSC inhib,Beta apoptosis,Jurkat NFkB inh,Gli-Sufu block,697 NFkB inh,Mdm2 MdmX PPI,Mdm2 MdmX conf,Full FLuc ctr
Cc1cc(C)nc(NC(=NCCc2c[nH]c3ccccc23)NC(=O)Nc2ccccc2)n1,42.1,7.6,-11.4,23.8,6.1,63.9*,34.0,63.3*
Cc1cc2c(=O)n(Cc3ccco3)c(SCC(=O)N3CCCc4ccccc43)nc2s1,16.8,5.2,14.6,10.2,21.0,56.9*,20.8,.
CC1CN(C(=O)COc2ccc3c(-c4ccccc4)cc(=O)oc3c2)CC(C)O1 (stereo not drawn),-0.5,-5.1,-3.2,-0.8,26.5,16.0,.,.
Cc1cnc(C(=O)NC2CC(C)(C)Cc3c2cnn3-c2cccc(F)c2)cn1 (stereo not drawn),.,.,-4.0,15.7,-24.0,13.8,.,.
COc1ccc([C@H]2CC(=O)C=C(c3ccc4ncccc4c3)C2)cc1,47.1,0.2,48.4,-13.4,-64.6,19.4,.,.
CCN(C(=O)c1cc2c(=O)[nH]c3ccc(C)cc3c2s1)c1ccccc1C,17.7,10.6,-21.0,5.9,-61.7,57.0*,-8.8,.
O=[N+]([O-])c1cc(Cl)c(Cl)c(Cl)c1Cl,-1.7,-3.2,3.7,19.6,8.0,-2.1,.,.
O=[N+]([O-])/C=C\c1ccc(N2CCOCC2)cc1,35.9,-3.8,-6.3,-21.0,-15.0,48.3,.,.
CC(C)C(=O)Nc1nnc(CCc2nnc(NC(=O)C(C)C)s2)s1,-6.1,-1.6,7.7,-3.0,13.1,-7.8,.,.
Cc1ccc(CNC(=O)COc2ccc(C(=O)c3ccc(F)cc3)cc2)cc1,55.6,-13.2,9.7,0.1,12.7,51.5*,53.7*,63.9*
Cc1ccc(/C=C2\SC(=S)N(CCC(=O)NNC(=O)c3ccc(O)cc3)C2=O)cc1,3.4,-8.1,9.2,-0.8,14.7,1.1,.,.
Cc1cc(C)c(-c2csc(NC(=O)/C=C/c3cccs3)n2)c(C)c1,28.5,7.9,22.0,-0.2,1.1,70.4*,60.8*,72.2*
CCc1ccc(NC(=O)CSc2nnnn2C)cc1,-5.3,-7.2,-44.8,-98.7,-57.5,-24.8,.,.
CCCNC(=O)c1ccc2c(=O)c(O)c(-c3ccc(C)cc3)[nH]c2c1,39.5,81.9*,10.4,33.2,-63.5,57.6*,51.1*,47.6*
Cc1ccc(N2CCN(S(=O)(=O)c3nnc(NC(=O)c4ccccc4)s3)CC2)cc1,30.7,14.1,-0.3,3.5,3.6,-9.1,.,.
Cc1ccc2nc(-c3cc(-c4ccccc4)no3)cn2c1,-12.3,-3.0,-34.7,-25.6,-249.2,69.5*,21.9,.
CC(=O)N1c2ccc(S(=O)(=O)N3CCCCC3)cc2CC1C(=O)NCc1ccccc1C (stereo not drawn),4.2,.,-1.8,7.8,-2.9,-11.2,.,.
